Reference: the supplement of paper PMC7695840
Structures can show the parent of a compound that is named as a salt.

Experiments:
[1] = system: Staphylococcus aureus MW2 delta-mecA (mecA-); assay: normalized GFP fluorescence (growth of mecA- strain) (fraction of control range); higher = more growth of mecA- strain; conditions: compound concentration: 150 uM; cefoxitin: subinhibitory; fluorescent label: GFP
How it was run: (§1)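 A 1:1 mix of pre-induced S. aureus MW2 cells, DsRed-labeled with the gene and GFP-labeled without it, was grown in LB with a daily-set subinhibitory antibiotic dose on 150 μM compound (1.5% DMSO) in 1536-well plates, single replicate. Growth lasted 20 h at 37 °C, 90% humidity, without shaking, and DsRed (540/590) and GFP (485/520) were then read. Channels were scaled per plate to single-strain control medians, and plates with high untreated ratios and rows with DsRed/GFP >10 were removed.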

[2] = system: Staphylococcus aureus MW2 (mecA+); assay: normalized DsRed fluorescence (growth of mecA+ strain) (fraction of control range); higher = more growth of mecA+ strain; conditions: compound concentration: 150 uM; cefoxitin: subinhibitory; fluorescent label: DsRed
How it was run: as §1

Row | Compound | normalized GFP fluorescence [1] | normalized DsRed fluorescence [2]
1 | CN(C)[C@@H](CCOc1cccc2ccccc12)c1ccccc1 [Dapoxetine hydrochloride (Priligy)] | -0.00645 | 1.15
2 | CC(=O)N(O)CCCCCNC(=O)CCC(=O)N(O)CCCCCNC(=O)CCC(=O)N(O)CCCCCN | 0.272 | 1.26
3 | CC(C(=O)O)c1ccc(-c2ccccc2)c(F)c1 (configuration not stated) | 0.201 | 0.435
4 | CC1=C(CC(=O)O)c2cc(F)ccc2/C1=C\c1ccc([S+](C)[O-])cc1 (configuration not stated) | 0.33 | 0.476
5 | C[C@H]1O[C@@H](O[C@H]2[C@@H](O)C[C@H](O[C@H]3[C@@H](O)C[C@H](O[C@H]4CC[C@@]5(C)[C@H](CC[C@@H]6[C@@H]5CC[C@]5(C)[C@@H](C7=CC(=O)OC7)CC[C@]65O)C4)O[C@@H]3C)O[C@@H]2C)C[C@H](O)[C@@H]1O | 0.212 | 0.724
6 | CCCCCCCCCC(=O)N[C@@H](Cc1c[nH]c2ccccc12)C(=O)N[C@H](CC(N)=O)C(=O)N[C@@H](CC(=O)O)C(=O)N[C@@H]1C(=O)NCC(=O)N[C@@H](CCCN)C(=O)N[C@@H](CC(=O)O)C(=O)N[C@H](C)C(=O)N[C@@H](CC(=O)O)C(=O)NCC(=O)N[C@H](CO)C(=O)N[C@@H]([C@H](C)CC(=O)O)C(=O)N[C@@H](CC(=O)c2ccccc2N)C(=O)O[C@@H]1C [Daptomycin] | 0.013 | 0.064
7 | C[n+]1ccccc1/C=N/O | 0.332 | 0.9
8 | CCOc1ccccc1OC(c1ccccc1)C1CNCCO1 (configuration not stated) [Reboxetine mesylate] | 0.435 | 0.581
9 | CCC[C@H](N[C@@H](C)C(=O)N1[C@H](C(=O)O)C[C@@H]2CCCC[C@@H]21)C(=O)OCC [Perindopril Erbumine (Aceon)] | 0.225 | 0.779
10 | CN(C)CC(c1ccc(O)cc1)C1(O)CCCCC1 (configuration not stated) | 0.107 | 1.1
11 | Nc1nc2c(ncn2COC(CO)CO)c(=O)[nH]1 | 0.466 | 0.948
12 | CN(C)[C@@H]1C(O)=C(C(N)=O)C(=O)[C@@]2(O)C(O)=C3C(=O)c4c(O)cccc4[C@@](C)(O)[C@H]3[C@H](O)[C@@H]12 [Oxytetracycline dihydrate] | 0.0661 | 
13 | CCOC(=O)C1=C(C)NC(C)=C(C(=O)OCC)C1c1ccccc1/C=C/C(=O)OC(C)(C)C [Lacidipine (Lacipil, Motens)] | 0.112 | 
14 | C[C@@H]1O[C@@H]1P(=O)(O)O | 0.142 | 
15 | CCCCCOC(=O)Nc1nc(=O)n([C@@H]2O[C@H](C)[C@@H](O)[C@H]2O)cc1F [Capecitabine (Xeloda)] | 0.0511 | 
16 | CO[C@H]1C[C@@H]2CC[C@@H](C)[C@@](O)(O2)C(=O)C(=O)N2CCCC[C@H]2C(=O)O[C@H]([C@H](C)C[C@@H]2CC[C@@H](O)[C@H](OC)C2)CC(=O)[C@H](C)/C=C(\C)[C@@H](O)[C@@H](OC)C(=O)[C@H](C)C[C@H](C)/C=C/C=C/C=C/1C [Rapamycin (Sirolimus)] | 0.00415 | 
17 | Clc1ccc(C(Cn2ccnc2)OCc2ccc(Sc3ccccc3)cc2)c(Cl)c1 (configuration not stated) [Fenticonazole nitrate] | -0.002 | 0.0182
18 | COc1cccc2c1C(=O)c1c(O)c3c(c(O)c1C2=O)C[C@@](O)(C(=O)CO)C[C@@H]3O[C@H]1C[C@H](N)[C@H](O)[C@H](C)O1 [Doxorubicin (Adriamycin)] | -0.0343 | 

Row | Compound | normalized GFP fluorescence [1] | normalized DsRed fluorescence [2]
19 | COc1ccc([C@@H]2Sc3ccccc3N(CCN(C)C)C(=O)[C@@H]2OC(C)=O)cc1 | 0.124 | 0.612
20 | O=C([O-])C(O)[C@H](O)[C@@H](O)[C@H](O)[C@H](O)CO.O=C([O-])C(O)[C@H](O)[C@@H](O)[C@H](O)[C@H](O)CO.[Ca+2] (some centres not stated) | 0.35 | 0.718
21 | CC1=C(C(=O)O)N2C(=O)[C@@H](NC(=O)[C@H](N)C3=CCC=CC3)[C@H]2SC1 | 0.00153 | 
22 | CCCCCC(C)N (configuration not stated) | 0.403 | 0.663
23 | CO[C@H]1C[C@@H]2CC[C@@H](C)[C@@](O)(O2)C(=O)C(=O)N2CCCC[C@H]2C(=O)O[C@H]([C@H](C)C[C@@H]2CC[C@@H](O)[C@H](OC)C2)CC(=O)[C@H](C)/C=C(\C)[C@@H](O)[C@@H](OC)C(=O)[C@H](C)C[C@H](C)/C=C/C=C/C=C/1C | 0.0214 | 
24 | CC1(C)[C@H](C(=O)O)N2C(=O)C[C@H]2S1(=O)=O | 0.00608 | 
25 | CCS(=O)(=O)N1CC(CC#N)(n2cc(-c3ncnc4[nH]ccc34)cn2)C1 | 0.236 | 1.85
26 | CN(Cc1ccc(C(C)(C)C)cc1)Cc1cccc2ccccc12 [Butenafine HCl] | 0.11 | 
27 | O=S(=O)(O)NC1CCCCC1 | 0.457 | 0.493
28 | CCOC(=O)[C@H](CCc1ccccc1)N[C@@H](C)C(=O)N1CCC[C@H]1C(=O)O | 0.325 | 0.611
29 | COCC1=C(C(=O)OC(C)OC(=O)OC(C)C)N2C(=O)[C@@H](NC(=O)/C(=N\OC)c3csc(N)n3)[C@H]2SC1 (some centres not stated) | 0.00501 | 
30 | NCCc1c[nH]cn1 | 0.621 | 0.661
31 | CCC1=C(C)CN(C(=O)NCCc2ccc(S(=O)(=O)NC(=O)N[C@H]3CC[C@H](C)CC3)cc2)C1=O | 0.0961 | 
32 | CCC(C)(C)c1ccc(CC(C)CN2C[C@@H](C)O[C@@H](C)C2)cc1 (some centres not stated) | 0.099 | 
33 | Oc1c(Cl)cc(Cl)c(Cl)c1Cc1c(O)c(Cl)cc(Cl)c1Cl | 0.11 | 
34 | COc1cccc2c1C(=O)c1c(O)c3c(c(O)c1C2=O)C[C@@](O)(C(C)=O)C[C@@H]3O[C@H]1C[C@H](N)[C@H](O)[C@H](C)O1 | -0.00425 | 
35 | O=C(Oc1ccccc1C(=O)O)c1ccccc1O | 0.297 | 0.236
36 | O=C(O)CCCC[C@@H]1SC[C@@H]2NC(=O)N[C@@H]21 | 0.414 | 0.604
